Tests used:
Experiment in all cases: DAPPL (digital affinity profiling via proximity ligation, sequencing); 10 mM Tris-HCl pH 7.5, 50 mM NaCl, 1 mM DTT, 4% glycerol, room temperature, 30 min; GST-TFs on glutathione beads, 16-mer random dsDNA library, 0.1% formaldehyde crosslink after washing; high values mean tight binding
Details in all cases: protein: recombinant; tags: N-terminal GST; dsDNA, one strand shown
FLI1 = biological target: T1, FLI1 (Homo sapiens, UniProt Q01543 1-452)
T1 sequence: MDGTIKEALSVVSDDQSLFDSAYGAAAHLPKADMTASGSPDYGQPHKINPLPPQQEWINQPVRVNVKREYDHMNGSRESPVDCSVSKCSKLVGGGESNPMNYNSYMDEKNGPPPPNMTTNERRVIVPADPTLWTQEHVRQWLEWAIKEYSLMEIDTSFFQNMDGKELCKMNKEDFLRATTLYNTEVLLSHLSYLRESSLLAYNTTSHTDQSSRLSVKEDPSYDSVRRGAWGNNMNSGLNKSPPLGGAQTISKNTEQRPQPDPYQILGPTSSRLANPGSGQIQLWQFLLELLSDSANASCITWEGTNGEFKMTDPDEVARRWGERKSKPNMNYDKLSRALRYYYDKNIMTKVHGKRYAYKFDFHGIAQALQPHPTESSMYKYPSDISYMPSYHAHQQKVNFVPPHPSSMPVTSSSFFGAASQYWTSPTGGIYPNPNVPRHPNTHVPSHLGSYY
Method in brief: (§1)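 Pools were built from human transcription factors expressed in yeast as GST fusions, captured on glutathione beads and DNA-barcoded, along with a tag-only sample. Incubation with 200 nmole of a 16-mer random double-stranded DNA library lasted 30 min at room temperature in Tris/NaCl/DTT/glycerol buffer, and was followed by washing, 0.1% formaldehyde crosslinking, proximity ligation, PCR amplification and Illumina NextSeq500 sequencing. Binding signal is the quotient of each hexamer's read frequency for a factor and its frequency for the tag-only sample.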

ELK1 = biological target: T2, ELK1 (Homo sapiens, UniProt P19419 1-428)
T2 sequence: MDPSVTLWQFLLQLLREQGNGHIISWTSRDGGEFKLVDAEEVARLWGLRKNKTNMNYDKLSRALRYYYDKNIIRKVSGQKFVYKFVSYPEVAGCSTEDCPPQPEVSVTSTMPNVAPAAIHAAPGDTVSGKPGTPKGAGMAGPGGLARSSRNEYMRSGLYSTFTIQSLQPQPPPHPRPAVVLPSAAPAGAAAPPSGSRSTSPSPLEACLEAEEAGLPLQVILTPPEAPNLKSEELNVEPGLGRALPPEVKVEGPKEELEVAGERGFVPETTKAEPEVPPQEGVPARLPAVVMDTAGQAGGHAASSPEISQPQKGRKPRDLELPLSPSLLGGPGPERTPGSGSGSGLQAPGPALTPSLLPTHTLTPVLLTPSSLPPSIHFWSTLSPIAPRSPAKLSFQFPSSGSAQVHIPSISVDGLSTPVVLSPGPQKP
Method in brief: as §1

GABPA = biological target: T3, GABPA (Homo sapiens, UniProt Q06546 1-454)
T3 sequence: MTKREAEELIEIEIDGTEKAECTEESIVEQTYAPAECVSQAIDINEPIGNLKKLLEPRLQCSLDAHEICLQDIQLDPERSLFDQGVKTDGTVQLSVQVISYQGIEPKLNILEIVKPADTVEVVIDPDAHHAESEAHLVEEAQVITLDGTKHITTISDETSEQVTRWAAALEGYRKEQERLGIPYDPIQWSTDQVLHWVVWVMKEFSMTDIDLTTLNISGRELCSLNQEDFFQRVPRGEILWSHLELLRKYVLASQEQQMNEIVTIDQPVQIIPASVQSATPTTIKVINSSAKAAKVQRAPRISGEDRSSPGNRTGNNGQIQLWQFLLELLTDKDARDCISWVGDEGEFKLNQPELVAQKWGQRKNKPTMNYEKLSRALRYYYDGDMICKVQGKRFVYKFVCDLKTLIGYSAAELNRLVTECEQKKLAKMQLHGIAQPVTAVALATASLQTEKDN
Method in brief: as §1

ERG = biological target: T4, ERG (Homo sapiens, UniProt P11308 1-479)
T4 sequence: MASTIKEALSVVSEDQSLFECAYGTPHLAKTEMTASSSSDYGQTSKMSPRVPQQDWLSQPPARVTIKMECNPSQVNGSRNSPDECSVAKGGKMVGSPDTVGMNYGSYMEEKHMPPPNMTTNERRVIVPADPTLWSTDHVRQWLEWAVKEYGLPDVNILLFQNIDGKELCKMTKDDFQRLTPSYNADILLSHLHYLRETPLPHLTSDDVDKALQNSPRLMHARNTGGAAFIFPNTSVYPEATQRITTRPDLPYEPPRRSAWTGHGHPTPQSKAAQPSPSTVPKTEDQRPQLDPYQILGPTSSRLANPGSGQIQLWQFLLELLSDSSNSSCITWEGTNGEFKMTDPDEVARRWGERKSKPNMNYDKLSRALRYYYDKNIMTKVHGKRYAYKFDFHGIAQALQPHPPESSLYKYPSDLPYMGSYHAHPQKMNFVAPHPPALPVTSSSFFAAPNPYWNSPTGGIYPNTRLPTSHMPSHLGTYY
Method in brief: as §1

ELF1 = ELF1 (Homo sapiens, UniProt P32519 1-619)
ELF1, sequence (P32519 whole entry): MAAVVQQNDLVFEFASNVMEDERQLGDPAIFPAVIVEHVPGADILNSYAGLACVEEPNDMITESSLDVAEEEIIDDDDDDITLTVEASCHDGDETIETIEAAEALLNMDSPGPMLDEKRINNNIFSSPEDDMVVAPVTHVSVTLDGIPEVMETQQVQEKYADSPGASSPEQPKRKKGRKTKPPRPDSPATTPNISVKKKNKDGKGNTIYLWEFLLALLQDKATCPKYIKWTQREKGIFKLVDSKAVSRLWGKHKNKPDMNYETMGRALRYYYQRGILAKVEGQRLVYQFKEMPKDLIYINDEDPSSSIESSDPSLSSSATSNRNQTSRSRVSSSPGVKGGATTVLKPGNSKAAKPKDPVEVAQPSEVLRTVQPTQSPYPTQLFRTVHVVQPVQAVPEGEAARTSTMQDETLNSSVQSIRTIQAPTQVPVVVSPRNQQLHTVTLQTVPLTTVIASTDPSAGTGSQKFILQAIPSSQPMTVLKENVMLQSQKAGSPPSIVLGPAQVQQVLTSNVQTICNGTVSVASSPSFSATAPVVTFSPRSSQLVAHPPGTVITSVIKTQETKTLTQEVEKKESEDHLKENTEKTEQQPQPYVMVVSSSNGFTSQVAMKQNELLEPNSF
Method in brief: as §1

EHF = biological target: T5, EHF (Homo sapiens, UniProt Q9NZC4 1-300)
T5 sequence: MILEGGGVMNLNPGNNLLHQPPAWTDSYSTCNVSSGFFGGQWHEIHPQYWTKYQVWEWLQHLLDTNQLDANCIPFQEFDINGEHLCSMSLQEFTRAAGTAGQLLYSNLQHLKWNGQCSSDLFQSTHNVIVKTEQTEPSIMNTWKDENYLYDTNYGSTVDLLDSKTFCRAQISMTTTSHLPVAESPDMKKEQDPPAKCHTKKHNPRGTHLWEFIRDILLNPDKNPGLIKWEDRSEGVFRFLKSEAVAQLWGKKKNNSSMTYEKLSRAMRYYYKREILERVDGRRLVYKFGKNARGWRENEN
Method in brief: as §1

SPI1 = SPI1 (Homo sapiens, UniProt P17947 1-270)
Method in brief: as §1

SPIB = SPIB (Homo sapiens, UniProt Q01892 1-262)
SPIB, sequence (Q01892 whole entry): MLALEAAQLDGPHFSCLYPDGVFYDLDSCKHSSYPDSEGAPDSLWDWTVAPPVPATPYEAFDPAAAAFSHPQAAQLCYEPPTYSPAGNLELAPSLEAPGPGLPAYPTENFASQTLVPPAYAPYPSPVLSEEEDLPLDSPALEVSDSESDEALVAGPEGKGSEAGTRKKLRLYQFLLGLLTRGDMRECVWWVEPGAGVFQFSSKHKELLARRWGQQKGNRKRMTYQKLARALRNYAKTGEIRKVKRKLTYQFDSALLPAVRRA
Method in brief: as §1

ELK3 = biological target: T6, ELK3 (Homo sapiens, UniProt P41970 1-407)
T6 sequence: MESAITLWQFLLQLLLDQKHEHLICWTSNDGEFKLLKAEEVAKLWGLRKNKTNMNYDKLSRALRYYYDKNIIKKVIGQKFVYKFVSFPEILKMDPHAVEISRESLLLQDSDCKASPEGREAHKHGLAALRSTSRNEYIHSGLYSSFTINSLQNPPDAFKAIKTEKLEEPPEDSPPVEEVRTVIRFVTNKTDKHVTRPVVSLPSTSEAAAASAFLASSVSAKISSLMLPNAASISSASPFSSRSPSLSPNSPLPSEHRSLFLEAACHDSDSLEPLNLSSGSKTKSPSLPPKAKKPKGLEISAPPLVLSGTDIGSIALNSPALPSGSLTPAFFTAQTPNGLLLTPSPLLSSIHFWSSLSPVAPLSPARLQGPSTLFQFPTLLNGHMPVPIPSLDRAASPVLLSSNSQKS
Method in brief: as §1

FEV = biological target: T7, FEV (Homo sapiens, UniProt Q99581 1-238)
T7 sequence: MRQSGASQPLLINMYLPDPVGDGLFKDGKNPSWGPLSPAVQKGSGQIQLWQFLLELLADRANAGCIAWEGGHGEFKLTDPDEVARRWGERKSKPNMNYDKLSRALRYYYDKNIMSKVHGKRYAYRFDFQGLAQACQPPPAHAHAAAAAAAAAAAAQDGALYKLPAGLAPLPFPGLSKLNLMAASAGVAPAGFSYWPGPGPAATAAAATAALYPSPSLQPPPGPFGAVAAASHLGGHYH
Method in brief: as §1

ETV5 = ETV5 (Homo sapiens, UniProt P41161 1-510)
ETV5, sequence (P41161 whole entry): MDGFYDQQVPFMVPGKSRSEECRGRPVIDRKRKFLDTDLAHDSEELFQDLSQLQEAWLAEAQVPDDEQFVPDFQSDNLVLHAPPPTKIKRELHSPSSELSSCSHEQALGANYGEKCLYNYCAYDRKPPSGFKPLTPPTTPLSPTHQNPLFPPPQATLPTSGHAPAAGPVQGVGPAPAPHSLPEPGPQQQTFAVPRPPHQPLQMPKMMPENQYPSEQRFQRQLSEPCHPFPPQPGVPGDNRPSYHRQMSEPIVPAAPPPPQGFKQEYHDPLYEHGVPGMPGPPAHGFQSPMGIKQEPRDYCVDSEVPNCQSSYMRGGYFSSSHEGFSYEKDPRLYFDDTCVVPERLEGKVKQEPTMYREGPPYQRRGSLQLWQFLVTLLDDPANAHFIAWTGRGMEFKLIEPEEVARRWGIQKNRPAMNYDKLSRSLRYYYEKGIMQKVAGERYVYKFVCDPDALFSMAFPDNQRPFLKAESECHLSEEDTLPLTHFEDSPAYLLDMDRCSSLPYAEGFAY
Method in brief: as §1

SPIC = biological target: T8, SPIC (Homo sapiens, UniProt Q8N5J4 1-248)
T8 sequence: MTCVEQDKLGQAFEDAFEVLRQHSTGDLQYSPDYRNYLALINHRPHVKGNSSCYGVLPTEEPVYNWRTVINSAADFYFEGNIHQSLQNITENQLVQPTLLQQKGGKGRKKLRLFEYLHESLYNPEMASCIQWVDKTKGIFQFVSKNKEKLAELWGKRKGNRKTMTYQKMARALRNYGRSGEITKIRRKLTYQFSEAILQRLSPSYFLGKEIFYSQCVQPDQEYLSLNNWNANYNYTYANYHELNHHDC
Method in brief: as §1

ELF4 = ELF4 (Homo sapiens, UniProt Q99607 1-663)
ELF4, sequence (Q99607 whole entry): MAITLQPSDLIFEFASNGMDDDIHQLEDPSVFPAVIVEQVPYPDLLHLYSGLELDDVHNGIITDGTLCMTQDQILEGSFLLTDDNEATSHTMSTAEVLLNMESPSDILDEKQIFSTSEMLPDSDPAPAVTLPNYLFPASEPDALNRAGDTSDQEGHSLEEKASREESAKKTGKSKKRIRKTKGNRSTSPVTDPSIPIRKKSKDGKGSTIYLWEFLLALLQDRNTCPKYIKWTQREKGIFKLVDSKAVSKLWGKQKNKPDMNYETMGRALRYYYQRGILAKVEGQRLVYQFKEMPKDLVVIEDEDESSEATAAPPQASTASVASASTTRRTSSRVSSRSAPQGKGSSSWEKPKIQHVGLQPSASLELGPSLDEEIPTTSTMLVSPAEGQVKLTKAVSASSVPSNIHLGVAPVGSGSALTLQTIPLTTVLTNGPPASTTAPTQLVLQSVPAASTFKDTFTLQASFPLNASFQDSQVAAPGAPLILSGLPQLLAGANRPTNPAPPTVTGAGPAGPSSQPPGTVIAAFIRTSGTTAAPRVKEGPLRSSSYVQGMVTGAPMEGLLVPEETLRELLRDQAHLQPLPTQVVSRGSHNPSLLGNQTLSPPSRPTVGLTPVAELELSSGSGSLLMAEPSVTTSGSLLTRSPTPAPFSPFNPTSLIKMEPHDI
Method in brief: as §1

ELK4 = biological target: T9, ELK4 (Homo sapiens, UniProt P28324-2 1-405)
T9 sequence: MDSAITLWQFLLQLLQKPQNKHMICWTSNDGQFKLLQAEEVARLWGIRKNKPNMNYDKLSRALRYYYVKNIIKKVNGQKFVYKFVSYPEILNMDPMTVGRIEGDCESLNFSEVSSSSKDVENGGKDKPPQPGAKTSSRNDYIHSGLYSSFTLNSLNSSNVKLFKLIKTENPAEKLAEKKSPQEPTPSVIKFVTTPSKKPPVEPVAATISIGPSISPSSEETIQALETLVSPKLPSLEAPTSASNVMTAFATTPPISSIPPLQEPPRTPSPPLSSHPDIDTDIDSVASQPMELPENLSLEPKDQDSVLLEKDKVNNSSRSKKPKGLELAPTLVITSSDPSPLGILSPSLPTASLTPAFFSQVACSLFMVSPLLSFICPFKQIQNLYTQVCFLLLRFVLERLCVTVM
Method in brief: as §1

ETV2 = biological target: T10, ETV2 (Homo sapiens, UniProt O00321 1-342)
T10 sequence: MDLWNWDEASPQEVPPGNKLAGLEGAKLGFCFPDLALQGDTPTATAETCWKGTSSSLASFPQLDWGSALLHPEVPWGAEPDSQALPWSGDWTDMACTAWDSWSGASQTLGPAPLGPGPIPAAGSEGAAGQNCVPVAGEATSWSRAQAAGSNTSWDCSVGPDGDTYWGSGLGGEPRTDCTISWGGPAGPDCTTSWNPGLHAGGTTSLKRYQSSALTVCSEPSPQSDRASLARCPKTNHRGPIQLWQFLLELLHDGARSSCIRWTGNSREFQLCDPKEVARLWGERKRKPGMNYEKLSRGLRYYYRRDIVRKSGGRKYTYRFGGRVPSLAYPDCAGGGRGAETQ
Method in brief: as §1

ELF3 = biological target: T11, ELF3 (Homo sapiens, UniProt P78545 1-371)
T11 sequence: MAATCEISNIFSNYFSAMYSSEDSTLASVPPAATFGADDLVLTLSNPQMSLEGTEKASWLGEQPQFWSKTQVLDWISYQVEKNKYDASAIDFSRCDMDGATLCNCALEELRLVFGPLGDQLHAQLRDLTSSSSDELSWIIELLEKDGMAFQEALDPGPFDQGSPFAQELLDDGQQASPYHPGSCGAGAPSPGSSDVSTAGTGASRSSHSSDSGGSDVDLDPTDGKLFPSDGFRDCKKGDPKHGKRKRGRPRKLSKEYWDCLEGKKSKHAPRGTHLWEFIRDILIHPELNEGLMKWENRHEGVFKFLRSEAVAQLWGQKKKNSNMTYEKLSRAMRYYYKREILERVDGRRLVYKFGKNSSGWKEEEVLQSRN
Method in brief: as §1

ETV1 = ETV1 (Homo sapiens, UniProt P50549 1-477)
ETV1, sequence (P50549 whole entry): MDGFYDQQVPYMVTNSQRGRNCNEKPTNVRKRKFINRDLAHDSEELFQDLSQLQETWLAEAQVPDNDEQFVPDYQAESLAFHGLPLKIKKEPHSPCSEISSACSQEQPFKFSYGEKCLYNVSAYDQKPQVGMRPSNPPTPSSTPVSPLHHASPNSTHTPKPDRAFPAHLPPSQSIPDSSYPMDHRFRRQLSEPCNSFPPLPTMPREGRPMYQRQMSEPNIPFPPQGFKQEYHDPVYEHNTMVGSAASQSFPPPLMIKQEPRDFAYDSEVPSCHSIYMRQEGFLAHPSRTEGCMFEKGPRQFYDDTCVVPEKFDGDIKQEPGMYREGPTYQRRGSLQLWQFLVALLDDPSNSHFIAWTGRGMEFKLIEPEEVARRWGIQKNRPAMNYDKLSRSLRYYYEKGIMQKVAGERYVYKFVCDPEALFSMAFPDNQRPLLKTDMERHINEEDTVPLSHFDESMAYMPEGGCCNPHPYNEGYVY
Method in brief: as §1

Sequence	binding signal (FLI1)	binding signal (ELK1)	binding signal (GABPA)	binding signal (ERG)	binding signal (ELF1)	binding signal (EHF)	binding signal (SPI1)	binding signal (SPIB)	binding signal (ELK3)	binding signal (FEV)	binding signal (ETV5)	binding signal (SPIC)	binding signal (ELF4)	binding signal (ELK4)	binding signal (ETV2)	binding signal (ELF3)	binding signal (ETV1)
GGCCTC	1.25 fold enrichment (6-mer frequency, TF over GST control)	1.2 fold enrichment (6-mer frequency, TF over GST control)	1.26 fold enrichment (6-mer frequency, TF over GST control)	1.19 fold enrichment (6-mer frequency, TF over GST control)	1.17 fold enrichment (6-mer frequency, TF over GST control)	1.21 fold enrichment (6-mer frequency, TF over GST control)	1.11 fold enrichment (6-mer frequency, TF over GST control)	1.18 fold enrichment (6-mer frequency, TF over GST control)	1.1 fold enrichment (6-mer frequency, TF over GST control)	1.07 fold enrichment (6-mer frequency, TF over GST control)	1.15 fold enrichment (6-mer frequency, TF over GST control)	1.01 fold enrichment (6-mer frequency, TF over GST control)	1.12 fold enrichment (6-mer frequency, TF over GST control)	1.17 fold enrichment (6-mer frequency, TF over GST control)	1.17 fold enrichment (6-mer frequency, TF over GST control)	1.05 fold enrichment (6-mer frequency, TF over GST control)	1.07 fold enrichment (6-mer frequency, TF over GST control)
CACAAC	1.24 fold enrichment (6-mer frequency, TF over GST control)	1.24 fold enrichment (6-mer frequency, TF over GST control)	1.3 fold enrichment (6-mer frequency, TF over GST control)	1.25 fold enrichment (6-mer frequency, TF over GST control)	1.28 fold enrichment (6-mer frequency, TF over GST control)	1.21 fold enrichment (6-mer frequency, TF over GST control)	1.21 fold enrichment (6-mer frequency, TF over GST control)	1.23 fold enrichment (6-mer frequency, TF over GST control)	1.22 fold enrichment (6-mer frequency, TF over GST control)	1.31 fold enrichment (6-mer frequency, TF over GST control)	1.24 fold enrichment (6-mer frequency, TF over GST control)	1.25 fold enrichment (6-mer frequency, TF over GST control)	1.23 fold enrichment (6-mer frequency, TF over GST control)	1.25 fold enrichment (6-mer frequency, TF over GST control)	1.19 fold enrichment (6-mer frequency, TF over GST control)	1.3 fold enrichment (6-mer frequency, TF over GST control)	1.2 fold enrichment (6-mer frequency, TF over GST control)

— paper PMC7862700, “An all-to-all approach to the identification of sequence-specific readers for epigenetic DNA modifications on cytosine”
